Assay outcomes: PubChem BioAssay, National Center for Advancing Translational Sciences (NCATS)
The list is not random: actives were taken first. Their share in the collection is about 9.9%.
Tau fibril FP = inhibitors of human tau fibril formation | P10636 | K18 P301L tau heparin fibrillization, Alexa594 FP, 6 h | Potency, µM (doses to about 57.7 µM), actives largely listed as inhibitors | hit rate 0.39% among 280,000 | AID 1468; active = well fitted curve in the direction sought with a large enough effect; inconclusive = small, poorly fitted or top-dose-only effect, or another doubt; inactive = no such curve, though single readings can be large; an effect the other way counts as inactive or inconclusive; note: nearly all actives have a fitted effect of over 55% in size
Target sequence (P10636 561-689 P618L limits assumed): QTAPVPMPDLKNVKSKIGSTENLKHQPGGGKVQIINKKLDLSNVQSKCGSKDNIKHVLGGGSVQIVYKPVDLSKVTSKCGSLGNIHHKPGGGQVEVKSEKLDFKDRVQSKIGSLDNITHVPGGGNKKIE
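Recombinant K18 P301L […], labeled with Alexa 594 at 0.24 uM over 15 uM unlabeled; heparin inducer 20 uM final; 37 C, 6 hr; FP endpoint.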
Tau fibril ThT = tau fibrillization inhibition (ThT binding). AID 1460. hit rate 2.1% among 270,000. recombinant tau K18 P301L, heparin-induced fibrillization, ThT fluorescence. Potency, µM (titrated, usually from 57.4 µM), hits mostly inhibitors. P10636; active = well fitted curve in the direction sought with a large enough effect; inconclusive = small, poorly fitted or top-dose-only effect, or another doubt; inactive = no such curve, though single readings can be large; an effect the other way counts as inactive or inconclusive; note: nearly all actives have a fitted effect of over 55% in size
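K18 P301L tau (15 uM + 0.24 uM Alexa 594-tagged), heparin 20 uM, NaOAc pH 7, 6 h 37 C; ThT 30 uM, 1 h RT, ex 450/em 510 nm.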
ALDH1A1 block = blocks purified human ALDH1A1 activity | P00352 | Purified ALDH1A1, NADH fluorescence, propionaldehyde substrate | Potency, µM (highest dose often 75.3 µM), usual class: inhibitors | hit rate 7.3% among 220,000 | AID 1030
HPGD inh = HPGD (human) dehydrogenase inhibition; P15428; purified HPGD, NADH fluorescence kinetic, PGE2 substrate; Potency, µM, most hits filed as inhibitors; hit rate 4.3% among 150,000; AID 894
Target sequence (P15428 whole entry, looked up): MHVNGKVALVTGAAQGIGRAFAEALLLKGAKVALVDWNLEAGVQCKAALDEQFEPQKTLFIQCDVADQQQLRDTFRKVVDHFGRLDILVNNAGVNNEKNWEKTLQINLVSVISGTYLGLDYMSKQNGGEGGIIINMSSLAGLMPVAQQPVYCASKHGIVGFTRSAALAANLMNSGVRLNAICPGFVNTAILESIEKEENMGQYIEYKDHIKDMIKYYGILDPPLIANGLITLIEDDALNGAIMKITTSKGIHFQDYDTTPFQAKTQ
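NADH formation kinetics: reaction with 30 uM PGE2 and 1 mM NAD+ (final), 20 nM enzyme, Tris-HCl pH 8 with Tween 20, after 15 min compound preincubation at room temperature. Fluorescence change, last versus first of five reads.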
Tau fluor counter = counter-screen for tau fibril formation inhibitors. tau K18 P301L Alexa594 fluorescence, heparin fibrillization. Potency, µM (top dose mostly 57.7 µM). hit rate 0.93% among 280,000; active = well fitted curve in the direction sought with a large enough effect; inconclusive = small, poorly fitted or top-dose-only effect, or another doubt; inactive = no such curve, though single readings can be large; an effect the other way counts as inactive or inconclusive; note: nearly all actives have a fitted effect of over 55% in size
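Human tau K18 P301L (15 uM unlabeled, 0.24 uM Alexa 594-labeled) in 100 mM sodium acetate pH 7 with 20 uM heparin, 6 hr at 37 C. ThT 30 uM added, 1 hr ambient; Alexa 594 FP and total fluorescence read at 555/632 nm.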
KDM4E inh = blocks human JMJD2E demethylase activity; Potency, µM (doses to about 57.1 µM), actives largely listed as inhibitors; AID 2147; B2RXH2; JMJD2E catalytic domain, FDH-coupled NADH fluorescence (FDH is formaldehyde dehydrogenase); hit rate 1.6% among 230,000; note: nearly all actives have a fitted effect of over 50% in size
Target sequence (B2RXH2 1-337 limits assumed): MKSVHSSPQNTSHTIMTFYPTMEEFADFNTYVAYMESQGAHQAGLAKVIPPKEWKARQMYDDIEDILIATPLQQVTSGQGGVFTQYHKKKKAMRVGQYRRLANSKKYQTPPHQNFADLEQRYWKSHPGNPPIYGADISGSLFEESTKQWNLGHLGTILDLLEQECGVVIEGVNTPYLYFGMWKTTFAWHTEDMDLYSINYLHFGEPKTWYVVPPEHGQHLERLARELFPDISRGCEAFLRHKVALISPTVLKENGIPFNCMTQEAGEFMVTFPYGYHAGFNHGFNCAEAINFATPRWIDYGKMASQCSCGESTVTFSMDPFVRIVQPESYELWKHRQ
Numbers stand for hits; . = inactive; ? = inconclusive; / = not tested or not shown; [ ] = another dose, or the depositor's remark. Unless noted, calls come from the whole dose curve; as a rule, active = well fitted inhibition curve with a large enough effect (not every such curve was filed as active); inconclusive = small, poorly fitted or top-dose-only effect, or another doubt; inactive = no such curve, though single readings can be large or run the other way.

SMILES	Tau fibril FP	Tau fibril ThT	ALDH1A1 block	HPGD inh	Tau fluor counter	KDM4E inh
COc1ccc(-n2nc(C(=O)NCCc3ccc(OC)c(OC)c3)c3c4ccccc4n(C)c3c2=O)cc1	.	.	/	/	.	/
CC(C)(CO[C@H]1C[C@H]2CC[C@@]1(C)C2(C)C)[N+](=O)[O-]	/	/	.[13.5 µM]	.	/	/
CC1(C)CC(=O)C(C(C2=C(O)CC(C)(C)CC2=O)c2ccc(Br)s2)C(=O)C1 (stereo not given)	.	.	3.55µM	1.41µM	.	20µM
O=C(CCn1ccc2cc(S(=O)(=O)N3CCCC3)ccc21)NCc1ccccc1Br	.	.	/	/	.	/
O=C1C2C3C=CC([C@@H]2C(=O)N1C1CCCCC1)[C@H]1C(=O)N(C2CCCCC2)C(=O)C31 (stereo not given in full)	.	.	1.41µM	.	.	.
COc1cc(-c2ccno2)ccc1S(=O)(=O)N1CCN(c2ccc(F)cc2)CC1	.	.	/	/	?	/
Cc1cc(C)n(-c2ccc(N3CCOCC3)nn2)n1	.	.	?	.	.	.
COc1ccc(-c2[nH]ncc2-c2cnc(C)s2)c(O)c1	.	.	.	.	.	.
CC1(C)OC(C(O)(c2cccc3c2oc2ccccc23)c2cccc3c2oc2ccccc23)C(C(O)(c2cccc3c2oc2ccccc23)c2cccc3c2oc2ccccc23)O1 (stereo not given)	.[11.6 µM]	.[11.5 µM]	.[13.5 µM]	/	.[11.6 µM]	/
O=c1cc(O)c2sc(Nc3ccc(F)c(Cl)c3)nc2[nH]1	?	28.2µM	7.94µM	/	?	?
CN(C)S(=O)(=O)c1cccc(NC(=O)CSc2nc3c(cc2C#N)C(=O)CC(C)(C)C3)c1	?	?	1.41µM	.	?	.
CCOc1ccc2nc(NC(=O)COC)sc2c1	.	.	.	.	.	.
COc1ccc(C)cc1NC(=O)CN1CCN(S(=O)(=O)c2ccc(Br)cc2)CC1	.	.	0.16µM	.	.	.
CC(=O)CSc1ncnc2c1oc1ccccc12	.	.	.	.	.	.
COc1ccc(Nc2nc(-c3ccccc3)nc3ccccc23)c(OC)c1	.	?	.	/	25µM[quencher]	?
CCc1ccc(C=NC23CN4CN(CN(C4)C2)C3)s1	.	.	7.9µM	.	.	.
COc1ccc2c(Cl)cc(NC(=S)Nc3ccccc3)nc2c1	/	/	.[13.5 µM]	.	/	/
CCOc1ccc(N2C(=O)CC(SCc3nc4ccccc4[nH]3)C2=O)cc1 (stereo not given)	.	?	4.5µM	/	.	.
Cn1c(=O)n(C)c2cc(/C=C3/NC(=O)N(Cc4ccccc4)C3=O)ccc21	.	.	?	.	.	.
CCN1CCN(c2cc(C)c3cc(NC(=S)N4CCN(c5ccccc5F)CC4)ccc3n2)CC1	.	?	13µM	/	?	?
COc1ccc(NC(=O)CSc2ccccn2)cc1	.	.	.	25µM	.	.
O=C(N/N=C/c1ccc(O)c(O)c1)c1ccc(CSc2cccc3cccnc23)cc1	.	?	.	?	22.4µM[quencher]	?
CCOC(=O)COc1ccc(C(=O)c2ccccc2)c(O)c1	.	.	.	16µM	.	.
O=C(c1ccco1)N1CCN(c2ncnc3scc(-c4ccccc4)c23)CC1	.	.	11.2µM	.	.	.
COc1ccc(Oc2c(C=O)c3ccccc3n2C)cc1	.	.	.	32µM	.	.
SMILES	Tau fibril FP	Tau fibril ThT	ALDH1A1 block	HPGD inh	Tau fluor counter	KDM4E inh
CCCOc1ccc(C(C)=O)cc1CN1CCOCC1	.	.	.	.	.	.
CC(=O)Nc1c(C(=O)Nc2ccccc2F)oc2ccccc12	.	.	/	/	.	/
CCCn1cc(S(=O)(=O)c2ccc(C)c(C)c2)c(=O)c2cc(F)c(N3CCC(C)CC3)cc21	.	.	/	/	.	/
Cc1cc(C(=O)COC(=O)c2ccc(O)cc2)c(C)n1Cc1ccco1	.	.	7.9µM	.	.	.
COc1ccc(-c2cc(C(=O)Nc3cc(S(=O)(=O)N4CCOCC4)ccc3N3CCOCC3)c3ccccc3n2)cc1	.	.	?	/	.	?
O=C(Nc1ccccc1)Nc1csc2ccccc12	?	?	/	/	11.2µM[quencher]	.
COc1ccc(C2CC(O)(c3ccccc3)Oc3cc(OC)ccc32)cc1 (stereo not given)	.	.	/	/	?	?
CCC(C)NS(=O)(=O)c1ccc(S(=O)(=O)N(CC(=O)Nc2ccccc2)Cc2ccco2)cc1 (stereo not given)	.	.	25µM	.	.	.
O=C1Nc2ccccc2SC(c2ccccc2)C1O (stereo not given)	.	.	.	28µM	.	?
COC(=O)NNC(=S)Nc1cc(OC)ccc1OC	.	?	25.1µM	?	.	.
CCN(CC)C(=S)Nc1ccc(OC(F)F)cc1	.	.	.	/	.	.
COc1ccc(Cn2c(O)c(C=Nc3ccccc3C(=O)O)c3ccccc3c2=O)cc1	.	?	/	/	.	?
O=C(N/N=C/c1cccc([N+](=O)[O-])c1)c1ccc2nc[nH]c2c1	.	.	11.2µM	.	.	.
CC(C)c1ccc(NC(=O)CCCN2C(=S)NC(C)(C)CC2C)cc1 (stereo not given)	.	.	5µM	/	.	.
COc1cccc(-c2nccc(NCc3cccc(C)c3)n2)c1	.	?	.	.	?	.
Cc1ccc(C)c(S(=O)(=O)c2nnn3c2nc(Nc2ccc(F)c(Cl)c2)c2sccc23)c1	14.1µM	?	/	/	?	/
Cc1c(C(=O)OC2CCCC2)[nH]c2c1C(=O)CC(c1ccco1)C2 (stereo not given)	.	?	11µM	.	.	.
COc1cc(/C(C)=N/NC(=O)CSc2nncn2C)ccc1OCc1ccccc1Cl	.	.	5.01µM	.	.	.
COc1cc2c(C(=O)N3CCN(C4CCCCC4)CC3)cn(CC(C)C)c(=O)c2cc1OC	?	.	22µM	.	.	.
N#Cc1c(Nc2ccccc2C(F)(F)F)s[nH]c1=O	28.2µM	15.8µM	/	/	.	.
O=C(c1ccccc1F)N(Cc1nc2ccccc2c(=O)[nH]1)C1CCCC1	.	.	.	/	.	.
CCOC(=O)C1=C(N)OC2=C(C(=O)CC(C)(C)C2)C1c1ccc(CC)s1 (stereo not given)	.	.	.	/	.	.
CCCn1nnnc1NC(=O)CSc1ccc(Cl)cc1	.	.	.	16µM	.	.
COC(=O)c1ccc(Cl)cc1NC(=O)N1CC=C(c2c[nH]c3ccccc23)CC1	.	?	/	/	11µM[quencher]	/
Cc1ccc(Cl)cc1NC(=O)Cn1c(=O)cc(C)c2c(C)nn(C)c21	.	.	/	/	.	/
SMILES	Tau fibril FP	Tau fibril ThT	ALDH1A1 block	HPGD inh	Tau fluor counter	KDM4E inh
COc1ccc(NS(=O)(=O)c2ccc3[nH]c4c(c3c2)CCCC4)c(OC)c1	.	.	/	/	15.8µM[quencher]	/
Cc1ccc(OCCCC(=O)Nc2ccc3c(c2)OCO3)cc1	.	?	?	.	.	.
Cc1cc(C)c(C)c(N=Nc2nc3ccccc3n2C)c1C	.	8.91µM	.	.	?	?
O=C(COc1ccc2ccccc2c1)Nc1cccc(C(=O)Nc2ccccc2C(=O)O)c1	.	.	14.1µM	?	.	.
CCOC(=O)CSc1n[nH]c(-c2ccco2)n1	.	.	.	?	.	.
C1=CC2c3ccccc3NC(c3ccncc3)C2C1 (stereo not given)	?	22.4µM	10µM	22.4µM	?	?
Oc1ccc2cc(SSc3ccc4cc(O)ccc4c3)ccc2c1	/	/	.	.	/	/
